Screening results (PubChem BioAssay)
This is a sample that favours compounds with a hit; in the whole collection about 4.7% have one here.
D1 potentiator: enhances dopamine response at the human D1 receptor; P21728; HEK293 TREx D1 cells, calcium flux, dopamine EC20 potentiation; potentiation, % at 10 µM; hit rate 0.036% among 360,000; in the data active = potentiation above about 30%; also: 0% is about no effect
D1 antag: antagonists of human D1 dopamine receptor. P21728. HEK293 TREx D1 cells, calcium flux, dopamine EC80; stronger effect = lower value. activity change, negative = inhibition, % at 10 µM. hit rate 3.2% among 360,000; in the data active = activity change below about -30%; also: % is scaled to controls: 0 for no effect and ±100 for the full control effect
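Kinetic fluorescence of a calcium dye serves as the read-out. D1-expressing Hek293 Trex cells, induced overnight at 30 C, are exposed to compound for 180 s before an EC80 dopamine addition, then read 180 s further.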
TRHR ag: activates the human TRH receptor. activation, % at 2 µM. P34981. TRHR cells, calcium flux fluo-8, FDSS agonist mode. hit rate 0.18% among 360,000; also: 0% is about no effect
Target sequence (P34981 whole entry, looked up): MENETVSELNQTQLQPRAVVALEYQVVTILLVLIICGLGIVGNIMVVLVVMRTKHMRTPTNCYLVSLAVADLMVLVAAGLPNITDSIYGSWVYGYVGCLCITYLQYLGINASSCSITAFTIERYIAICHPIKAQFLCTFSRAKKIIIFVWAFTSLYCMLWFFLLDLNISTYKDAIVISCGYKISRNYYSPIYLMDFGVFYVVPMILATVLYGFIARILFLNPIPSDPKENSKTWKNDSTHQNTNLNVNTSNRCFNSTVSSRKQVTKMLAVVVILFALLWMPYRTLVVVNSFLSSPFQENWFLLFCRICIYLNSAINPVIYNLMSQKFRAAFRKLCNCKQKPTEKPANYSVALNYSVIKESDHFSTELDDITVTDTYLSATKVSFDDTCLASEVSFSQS
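Read-out: compound-evoked intracellular calcium rise in TRHR cells, fluo-8 dye, kinetic FDSS fluorescence at 1 s/cycle following a 10-cycle baseline. Cells cultured overnight before dye loading (30 min–1.5 h, RT).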
TRHR enhancer: allosterically enhances the human TRH receptor; enhancement, % at 2 µM; AID 493056; P34981; TRHR cells, fluo-8 calcium fluorescence, EC20 TRH enhancement; hit rate 0.66% among 360,000; in the data active = enhancement above about 30%; also: 0% is about no effect
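TRHR-expressing cells loaded with fluo-8 calcium dye were read kinetically (ex 480/em 530) during compound addition, then stimulated with an EC20 of TRH (10 nM final). Enhancement of the Gq-mediated intracellular calcium response was scored.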
D1 agonist: human D1 receptor agonism; hit rate 1% among 360,000; P21728; activation, % at 2 µM; HEK293 T-REx D1 cells, calcium flux, agonist mode; also: 0% is about no effect
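Agonism was scored from calcium flux recorded over 180 s (1 read/s) after pintool compound addition, following a 10-cycle baseline. Cells were inducible force-coupled HEK293 TREx D1, plated overnight at 30 C and loaded with no-wash calcium dye.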
Active calls of the source: *; x = not tested or not shown; ! = not confirmed by another sample. Rule as the data show it, unless noted: active = activation above about 30%; inactive = the rest.

SMILES	D1 potentiator	D1 antag	TRHR ag	TRHR enhancer	D1 agonist
CSC1=C(C#N)C(c2ccccc2)C(C(C)=O)=C(C)N1 (stereo not given)	4.4	3.8	-0.3	9.9	0.4
COc1ccc(N2C(=O)CSC23C(=O)N(Cc2ccc(C)cc2)c2ccccc23)cc1Cl (stereo not given)	-1.7	1.1	-0.2	2.2	19.7
O=C(CNC(=O)C1CCCCC1)OC(C(=O)Nc1cc(C(F)(F)F)ccc1Cl)c1ccccc1 (stereo not given)	9.2	20.8	-1.9	-0.7	1.5
Cc1ccccc1NC(=O)COC(=O)c1ccc(CSc2ccc(Cl)cc2)cc1	-13.1	-15.3	0.4	-4.5	178.7*
O=C(Nc1csc([N+](=O)[O-])c1)Nc1ccccc1Cl	-8.9	-31.3*	0.1	-3.8	12.9
COc1cccc(C(C)NC(=S)NCc2ccc(F)cc2)c1 (stereo not given)	-1.5	-3.3	1.4	-8.9	15.7
O=C(NCCCN1CCCC1=O)C(=O)Nc1cccc(F)c1	-6.0	-43.8*	0.0	6.5	6.8
COc1ccc(N2CC(NC(=O)COc3ccccc3C)CC2=O)cc1OC (stereo not given)	-1.8	x	-0.7	5.2	6.2
C/C(=N\NC(=O)c1c(Cl)cnn1C)c1ccc(NC(=O)c2ccc(Br)o2)cc1	-7.7	-43.2*	-0.5	11.8	2.2
Cc1cccc(C)c1NC(=S)N1CCOCC1	0.8	-5.3	0.5	3.1	3.9
CCOC(=O)c1c(C)[nH]c(C(=O)O)c1C	-5.3	-2.0	-0.3	-0.2	3.2
NC(=O)CSCc1nc2ccccc2s1	-1.1	11.9	1.5	36.6*	4.1
O=C(Nc1ccc(C(F)(F)F)cc1)N1CCC(N2CCCCC2)CC1	-2.3	8.3	0.7	0.5	14.1
COc1ccc(C2N3CC4(C)CN2CC(c2ccccc2)(C3)C4=O)cc1OC (stereo not given)	1.4	10.5	0.5	0.0	0.3
O=C(O)CCCC(=O)Nc1cccc2cccnc12	-7.6	-94.8*	0.6	6.8	-0.1
Cn1c(O)c(/C=C2\C=NN=C2c2ccccc2)sc1=S	-7.0	-34.7*	0.3	-1.2	3.0
Nc1ccc2nc(CCc3ccccc3)[nH]c2c1	-5.8	-17.8	-0.2	4.7	2.8
Oc1[nH]c2ccccc2c1N=Nc1ccc(F)cc1	-6.3	-9.4	6.4	6.5	28.6
COc1ccccc1N1CCN(C(=O)CSc2nnnn2C2CC2)CC1	-3.2	-12.8	-0.4	-9.9	1.7
Cc1ccc(NC(=O)Cn2nnc(-c3ccccc3)n2)c(C)c1	-2.5	-2.6	0.0	3.3	1.3
COc1ccc(CCNC(=O)CN(c2ccc(C)cc2)S(=O)(=O)c2ccc(OC)cc2)cc1	-1.4	20.2	0.7	-5.6	11.8
N/C(=N\N=C/c1ccc(Br)cc1)N/N=C\c1ccc(Br)cc1	-2.4	9.6	-0.4	4.5	1.0
CCCCCCCOC(=O)C[N+](C)(C)CCOC1CC2CCC1(C)C2(C)C (stereo not given)	5.8	41.8	1.3	-1.5	131.1*
Cc1ccc(Cl)cc1NC(=O)Nc1nnc(N(C)Cc2ccccc2)s1	-1.9	-8.3	0.0	15.9	0.5
CC1(c2ccc(OC(F)F)cc2)NC(=O)N(CC(=O)Nc2ccc(OC(F)F)cc2)C1=O (stereo not given)	-4.2	-43.0*	7.1	-8.6	49.5*
SMILES	D1 potentiator	D1 antag	TRHR ag	TRHR enhancer	D1 agonist
S=C(NC1CCCC1)N1CCN(c2ccc(Cl)cc2)CC1	-4.9	-46.2*	0.1	-0.1	4.6
COc1ccc(Cl)cc1NC(=O)CN1CCCCCC1	4.3	7.7	1.9	-9.6	2.0
Cc1ccc(NC(=O)CN2CCC(C(=O)c3ccc4c(c3)OCCO4)CC2)cc1	0.1	3.7	-0.4	-1.6	2.6
COC(=O)c1cc(S(=O)(=O)NCCN2CCN(c3ccccc3F)CC2)c[nH]1	-10.7	-42.5*	1.3	3.0	4.1
O=C(O)CCC(=O)N1CCN(Cc2ccc3c(c2)OCO3)CC1	1.5	9.4	0.7	30.7*	0.2
O=C(Nc1ccccc1C(=O)Nc1nnc(C(F)(F)F)s1)c1ccccc1Cl	-3.3	-30.3*	2.0	-9.3	26.1
O=C(Nc1nc(-c2ccc(Br)cc2)cs1)c1cccnc1	4.0	-1.5	0.4	-9.8	3.3
COc1ccc(CNCc2ccncc2)c(OC)c1	4.3	-9.9	0.8	-4.5	6.4
CC1=C(C(=O)Nc2cccnc2)C(c2ccc(F)cc2)n2nc(-c3cccc(C)c3)nc2N1 (stereo not given)	-1.4	-6.0	1.4	0.8	-0.2
C[C@@H](NC(=O)C1(c2ccccc2)CCN(C(=O)OC(C)(C)C)CC1)C(=O)N[C@@H](C(=O)O)c1ccccc1	-2.8	-51.9*	-0.6	6.9	1.3
CN(C)c1ccc(/C=N/NC(=S)NCc2ccccc2)cc1	0.1	-82.5*	-0.2	-3.6	0.6
COc1cc(N2CCCC2)c(OC)cc1/C=C1/NC(=S)NC1=O	-2.2	-34.9*	70.5*	6.2	182.8*
Cc1onc(-c2ccccc2)c1C(=O)N1CCN(C(=O)c2ccco2)CC1	3.0	-16.4	-0.1	30.1*	1.0
O=C(CNc1ccc2ccccc2c1)N/N=C/c1ccc(OC(=O)/C=C/c2ccco2)cc1	-4.9	10.9	0.2	3.5	1.2
COc1ccc(NC(=O)CSc2nc3cc(OC)c(OC)cc3c3nc(-c4ccccc4)nn23)cc1Cl	2.5	-7.5	1.4	0.5	3.2
COc1ccc(-c2[nH]c(-c3ccc(Cl)cc3)nc2SCC(=O)NCC2CCCO2)cc1 (stereo not given)	-1.4	-5.6	-0.8	3.4	0.6
Cc1cc(C)c(S(=O)(=O)Nc2ccc3oc(C)c(C(=O)OC(C)C)c3c2)cc1C	-0.5	-9.1	0.7	-2.5	3.1
CCCCN(C(=S)NC(=O)c1ccccc1)c1c(N)n(Cc2ccccc2)c(=O)[nH]c1=O	-2.4	-2.2	0.1	3.1	0.8
N/C(=N\N=C/c1ccc(F)cc1)N/N=C\c1ccc(F)cc1	-10.5	-59.5*	-0.6	5.0	10.6
Cc1nn(CC(=O)N2CCC(C)CC2)c(=O)c2cc3occc3n12	-1.1	3.9	0.5	1.4	0.2
O=C(/C=C/c1cn(CC(O)CN2CCCCCC2)c2ccccc12)c1cccs1 (stereo not given)	-8.1	-21.4	10.8	5.1	77.2*
CC(=O)c1ccc(NC(=O)c2cc(C)nc3c2c(C)nn3-c2ccc(C)cc2)cc1	-4.2	-28.8	0.6	20.8	6.1
Cc1ccc([N+](=O)[O-])c(OCCN2CCC(Cc3ccccc3)CC2)c1	-12.9	-55.0*	2.7	3.7	26.8
COc1ccccc1CNC(=O)c1cnc(N(C)C)nc1	1.4	0.7	0.2	-1.8	0.5
COc1ccc2c(c1)CC(C(=O)NCCN1CCN(c3ccccc3F)CC1)CO2 (stereo not given)	-5.2	-39.7*	0.4	7.9	1.1
CC(=O)c1ccc(OCC(O)CN(C)Cc2cccs2)cc1 (stereo not given)	0.9	-43.4*	-0.6	3.4	37.1*
Cc1ccc(-c2nc3nc(C)cc(N4CCN(c5cc(Cl)ccc5C)CC4)n3n2)cc1	-1.0	1.8	0.9	0.5	1.1
COc1ccc(N=Nc2nc3ccc(Br)cc3n2C)cc1	0.9	23.6	-0.1	4.3	342.9*
